Inconclusive results are not listed. Calls of active or inactive are those of the source. Calls come from the whole dose curve; as a rule, active = well fitted inhibition curve with a large enough effect; inconclusive = small, poorly fitted or top-dose-only effect; inactive = flat fitted curve, though single readings scatter.
test system: CRL-7250; test: qHTS assay to identify novel small-molecules to repurpose for Merkel cell carcinoma treatment (AID 1296009); conditions: MCC and control cell lines, CellTiter-Glo viability, 72 h; series mostly up to 92 µM; activity change, negative = cytotoxicity: at the top concentration; note: nearly all actives have a fitted effect of over 60% in size
Procedure, shortened: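 Luminescence from CellTiter-Glo, read 10 min after addition at room temperature, reported viability following a 72 hr, 37 degree celsius treatment with NPC or MIPE compounds in titration; values normalized to plate controls.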

| SMILES | outcome |
| --- | --- |
| CCCN1CCC=C(c2cc(-c3ccc(C)cc3)no2)C1 | inactive |
| C[C@@H]1C[C@H]2OC(=O)[C@@]3(C)CCC[C@](C)(C23)[C@@]1(O)CCC1=CC(=O)OC1O (some centres undefined) | inactive |
| COc1cc(C2CC(=O)Nc3c2cc(Br)c2ccccc32)cc(OC)c1OC (centres undefined) | inactive |
| CC1=C2CC(C)(C)CC2C(O)C2=C(C1)C(=O)OC2O (centres undefined) | inactive |
| CCn1nnnc1NCc1ccc(C(C)C)cc1 | inactive |
| COc1cc(C(=O)O)ccc1OC1OC(CO)C(O)C(O)C1O (centres undefined) | inactive |
| C=C(C(=O)O)C1CC2=C(C)CCCC2(C)C[C@@H]1O (some centres undefined) | inactive |
| COc1ccc(C(O[C@@H]2O[C@H](CO)[C@@H](O)[C@H](O)[C@H]2O)C(CO)Oc2ccc(/C=C/CO)cc2OC)cc1O (some centres undefined) | inactive [at 17.4 µM] |
| NC(=O)NCCCC(NC(=O)Cc1ccccc1)C(=O)O (centres undefined) | inactive |
| COC(=O)C1=COC(OC2OC(CO)C(O)C(O)C2O)C2C(COC(=O)/C=C/c3ccc(O)cc3)C(O)C(O)C12 (centres undefined) | inactive [at 17.4 µM] |
| COc1ccc(/C=C/C(=O)O[C@@H]2[C@@H](OC(C)=O)[C@@H](OC(C)=O)[C@H](O[C@H]3[C@@H]4C=CO[C@@H](O[C@@H]5O[C@H](CO)[C@@H](O)[C@H](O)[C@H]5O)[C@@H]4[C@@]4(CO)O[C@@H]34)O[C@H]2C)cc1 | inactive [at 17.4 µM] |
| COc1cc2c(cc1O)C1(Cc3ccc4c(c3C1O)OCO4)[N+](C)([O-])CC2 (centres undefined) | inactive |
| CC1CC(=O)C2C(O)(C1)CC(O)C13OC1c1c(O)cccc1C(=O)C23O (centres undefined) | inactive |
| COC1OC(O)C2(CCC3(O2)C(C)CC2OC(=O)C4(C)CCCC3(C)C24)C1O (centres undefined) | inactive |
| CCC(COC)n1nnc2c(Nc3ccc(OC)cc3C)nc(C)cc21 (centres undefined) | inactive |
| C[C@@H]1CC[C@@]23CC[C@]4(C)[C@@](C=CC5[C@@]6(C)CC[C@H](O)C(C)(C)C6CC[C@]54C)(OC2=O)C3[C@H]1C (some centres undefined) | inactive [at 17.4 µM] |
| CCCCc1ccc(NS(=O)(=O)c2ccc(F)cc2)cc1 | inactive |
| C[C@@H](c1ccccc1)N(C(N)=NC#N)c1cccc2ncccc12 | inactive |
| O=C(O)c1ccc(OC2OC(CO)C(O)C(O)C2O)cc1 (centres undefined) | inactive |
| CC(C)(O)C1=CCC23COC(C2)C(O)(C(=O)O)CCC13 (centres undefined) | inactive |

| SMILES | outcome |
| --- | --- |
| C[C@@H]1C(=O)OC[C@H]2C(C(=O)O)=C[C@@H]3CC(C)(C)C[C@]312 | inactive |
| Cc1nc2cc(C(=O)NCc3ccccn3)nn2c(C)c1Cc1cccc(Cl)c1 | inactive |
| CC1=C(CC(=O)O)c2cc(F)ccc2C1=Cc1ccc(S(C)(=O)=O)cc1 | inactive |
| CC(=O)O[C@@H]1[C@H](O[C@@H]2O[C@@H](CO)[C@H](O)[C@H]2O)[C@@H](O[C@@H]2O[C@@H](C)[C@H](O[C@@H]3OC[C@@H](O)[C@H](O)[C@H]3O)[C@@H](O)[C@H]2O)[C@H](OC(=O)[C@]23CCC(C)(C)C[C@H]2C2=CCC4[C@@]5(C)CC[C@H](O[C@@H]6O[C@H](C(=O)O)[C@@H](O)[C@H](O)[C@H]6O[C@@H]6O[C@H](CO)[C@H](O)[C@H](O)[C@H]6O)[C@@](C)(C=O)C5CC[C@@]4(C)[C@]2(C)CC3)O[C@@H]1C (some centres undefined) | inactive [at 9.27 µM] |
| CC1(C)CC[C@]2(C(=O)O[C@@H]3O[C@H](CO[C@@H]4O[C@H](CO)[C@@H](O)[C@H](O)[C@H]4O[C@@H]4O[C@H](CO)[C@@H](O)[C@H](O)[C@H]4O)[C@@H](O)[C@H](O[C@@H]4O[C@H](CO)[C@@H](O)[C@H](O)[C@H]4O)[C@H]3O)CC[C@]3(C)C(=CCC4[C@@]5(C)CC[C@@H](O)[C@@](C)(C(=O)O[C@@H]6O[C@H](CO)[C@@H](O)[C@H](O)[C@H]6O)C5CC[C@]43C)[C@@H]2C1 (some centres undefined) | inactive [at 9.27 µM] |
| COc1cc2ncnc(Nc3ccc(F)c(Cl)c3)c2cc1O | inactive |
| CC(C)C1(O[C@@H]2O[C@H](CO)[C@@H](O)[C@H](O)[C@H]2O)CC=C(CO)CC1 (some centres undefined) | inactive |
| CC1(C)CC2C3=CCC4C5(C)CCC(OC6OC(CO)C(O)C(OC7OC(CO)C(O)C(OC8OC(CO)C(O)C(OC9OC(COC%10OC(CO)C(O)C(O)C%10O)C(O)C(O)C9O)C8O)C7O)C6O)C(C)(C)C5CCC4(C)C3(C)CCC2(C(=O)O)CC1O (centres undefined) | inactive [at 9.27 µM] |
| C/C=C/C=C/C1=C2C(=O)C3(C)C4C(C(=O)CC(O)/C=C/C)=C(O1)C1(C)C2C2(C)OC1(O)C4(C)OC23O (centres undefined) | inactive [at 17.4 µM] |
| CC(=O)NC(CCC(=O)O)C(=O)NCCc1ccc(O)cc1 (centres undefined) | inactive |
| CC(=C\C(C)O)/C=C(\C)C(=O)CC1CC(CC(N)=O)CC(=O)O1 (centres undefined) | inactive |
| CC(C)CC(=O)NCCn1cc(C(=O)O)c(=O)cc1C(O)c1ccccc1 (centres undefined) | inactive |
| OCC(O)C(c1c[nH]c2ccccc12)c1c[nH]c2ccccc12 (centres undefined) | inactive |
| COc1ccc(CCC(=O)O)c(O[C@@H]2O[C@H](CO)[C@@H](O)[C@H](O)[C@H]2O)c1 | inactive |
| C/C(=C/CCC(CO)C1CCC2(C)C3CCC4C(C)(C)C(OC5OC(CO)C(O)C(O)C5O)CC(O)C45CC35CCC12C)COC1OC(CO)C(O)C(O)C1O (centres undefined) | inactive [at 17.4 µM] |
| CC(=O)OC[C@]12[C@H](OC(C)=O)[C@H](OC(=O)c3ccccc3)[C@@H]3[C@@H](OC(C)=O)[C@]1(OC3(C)C)[C@H](C)C[C@H](OC(C)=O)[C@@H]2OC(=O)c1ccccc1 | inactive [at 17.4 µM] |
| c1ccc(C(OC2CCN(CCCc3nn[nH]n3)CC2)c2ccccc2)cc1 | inactive |
| COC(=O)C1=COC(OC2OC(CO)C(O)C(O)C2O)C2C1C=CC2(O)CO (centres undefined) | inactive [at 17.4 µM] |
| CC(=O)OC[C@]1(O)[C@H]2[C@H](OC(=O)CC(C)C)OC=C(CO[C@@H]3O[C@H](CO)[C@@H](O)[C@H](O)[C@H]3O)[C@H]2C[C@@H]1O | inactive [at 17.4 µM] |

From PubChem BioAssay (NCATS)
